Results filed as inconclusive are left out. Active and inactive are the calls of the source. Unless noted, calls come from the whole dose curve; as a rule, active = well fitted curve in the direction sought with a large enough effect in the repeat runs; inconclusive = weak or mixed curves; inactive = no such curve, though single readings can be large; an effect the other way counts as inactive or inconclusive.
How the values were obtained:
[1] = qHTS assay for small molecules that induce genotoxicity in human embryonic kidney cells expressing luciferase-tagged ATAD5 (AID 651632); note: nearly all actives have a fitted effect of over 15% in size
Method in brief: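 Quantitative HTS in HEK293T expressing luciferase-tagged ATAD5, whose levels rise upon DNA damage. Exposure ran 16 hr at 37C and 5% CO2, with luminescence read 30 min after Amplite addition at room temperature.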

[2] = qHTS assay for small molecules that induce genotoxicity in human embryonic kidney cells expressing luciferase-tagged ATAD5 - cell viability (AID 651634; calls by dose curve; note: nearly all actives have a fitted effect of over 25% in size)
Method in brief: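 After 15.5 hr incubation with compound at 37C, 5% CO2, HEK293T ATAD5-luciferase cells received CellTiter-Fluor reagent; fluorescence intensity was quantified following 30 min at 37C.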

[3] = qHTS assay for small molecule disruptors of the mitochondrial membrane potential - cell viability (AID 720634; calls by dose curve;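 note: human HepG2 liver cancer cells; series mostly up to about 83 µM; nearly all actives have a fitted effect of over 20% in size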)
Method in brief: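 ATP-based luminescent viability readout (CellTiter-Glo, 30 min, room temperature) in HepG2 cells multiplexed with the m-MPI membrane potential dye; compound exposure lasted 1 hr at 37 C.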

[4] = qHTS assay to test for compound auto fluorescence at 590 nm (red) in HepG2 cells (AID 720674)
Method in brief: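 Rose Bengal sodium served as the red fluorophore standard. HepG2 monolayers (overnight attachment, MEM with 10% FBS) were exposed to test compounds for 1 hr at 37 C and read at Ex 540/Em 590 nm.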

[5] = qHTS assay to test for compound auto fluorescence at 535 nm (green) in HepG2 cells (AID 720675)
[6] = qHTS assay to test for compound auto fluorescence at 460 nm (blue) in HEK293 cells (AID 720678)
Method in brief: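 Blue read-out at excitation 405 nm and emission 460 nm follows overnight compound exposure of HEK293 cells at 37C in 5% CO2. Activity is given as auto fluorescence equivalency to triamterene.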

[7] = qHTS assay to test for compound auto fluorescence at 460 nm (blue) in HEK293 cell free culture (AID 720681)
Method in brief: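 Test compounds were pinned into cell-free culture medium (DMEM with 10% FBS) and fluorescence was read directly at Ex/Em 405/460 nm. Signals were expressed as fluorescence equivalents of triamterene, with DMSO vehicle as control.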

[8] = qHTS assay to test for compound auto fluorescence at 535 nm (green) in HEK293 cell free culture (AID 720682)
Method in brief: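 Intrinsic compound fluorescence is measured in culture medium containing 10% FBS, with excitation at 485 nm and detection at 535 nm, referenced to fluorescein.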

[9] = qHTS assay to test for compound auto fluorescence at 590 nm (red) in HEK293 cell free culture (AID 720683)
Method in brief: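 Tox21 10K library compounds were pinned into cell-free DMEM with 10% FBS and fluorescence was read at excitation 540 nm. Activity is expressed as Rose Bengal sodium equivalency.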

[10] = qHTS assay to test for compound auto fluorescence at 590 nm (red) in HepG2 cell free culture (AID 720684)
Method in brief: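 Readout: intrinsic compound fluorescence at 590 nm emission after 540 nm excitation, scaled to Rose Bengal sodium. Matrix was cell-free MEM with 10% FBS; DMSO vehicle wells served as control.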

[11] = qHTS assay to test for compound auto fluorescence at 460 nm (blue) in HepG2 cell free culture (AID 720685)
Method in brief: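 Cell-free plates of MEM plus 10% FBS received 23 nL compound or DMSO vehicle; blue-channel (405/460 nm) intensity scored against triamterene as reference fluorophore.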

[12] = qHTS assay to test for compound auto fluorescence at 535 nm (green) in HepG2 cell free culture (AID 720686)
[13] = qHTS assay to test for compound auto fluorescence at 460 nm (blue) in HepG2 cells (AID 720687)
Method in brief: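 Cells (2,000/well in MEM with 10% FBS) attached overnight at 37 C, then were exposed to compound or DMSO for 1 hr at 37 C, 5% CO2. Fluorescence read at Ex/Em 405/460 nm, expressed as triamterene-equivalent signal.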

[14] = molecular target: Glucocorticoid receptor (Homo sapiens) (UniProt P04150); experiment: qHTS assay to identify small molecule antagonists of the glucocorticoid receptor (GR) signaling pathway (AID 720692; active = well fitted inhibition curve with a large enough effect in the signal ratio in the repeat runs, not every such curve was filed as active; the % refers to the signal ratio; note: potency is the fitted concentration of half-maximal effect)
Method in brief: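 Quantitative HTS in antagonist format: HeLa cells expressing endogenous GR and a stably integrated GRE-bla reporter, stimulated with 5 nM dexamethasone (final) alongside test compounds for 18 h.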

[15] = qHTS assay for small molecule agonists of the p53 signaling pathway - cell viability (AID 651633; calls by dose curve; note: nearly all actives have a fitted effect of over 30% in size; note: potency is the fitted concentration of half-maximal effect;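 for activity change, negative = cytotoxicity: p53RE-bla HCT reporter cells with a stable beta-lactamase p53 reporter; series mostly up to about 83 µM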)
Method in brief: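 p53RE-bla cells, seeded at 4,000 per well and rested 5 h at 37 C/5% CO2, received compounds in DMSO for 16 h at 37 C. CellTiter-Glo was then added, and luminescence was read after 30 min at room temperature to gauge cytotoxicity.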

[16] = qHTS assay to test for compound auto fluorescence at 590 nm (red) in HEK293 cells (AID 720679)
Method in brief: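 Red channel, Ex/Em 540/590nm; signal expressed as equivalency to Rose Bengal sodium. HEK293, 2,000 cells/well, 10% dialyzed FBS; 23 nL compound pinned after 4-5 hr attachment; overnight 37C/5% CO2 before reading.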

[17] = qHTS assay to test for compound auto fluorescence at 535 nm (green) in HEK293 cells (AID 720680)
[18] = molecular target: Glucocorticoid receptor (Homo sapiens) (UniProt P04150); experiment: qHTS assay to identify small molecule agonists of the glucocorticoid receptor (GR) signaling pathway (AID 720691; active = well fitted activation curve with a large enough effect in the signal ratio in the repeat runs, not every such curve was filed as active; the % refers to the signal ratio)
Method in brief: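 Cells: GR-bla HeLa, endogenous GR with stably integrated GRE-beta-lactamase reporter. Treatment 18 h, 37 C, compounds delivered in DMSO. Detection via LiveBLAzer B/G FRET substrate, 2 h RT, fluorescence intensity.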

[19] = qHTS assay for small molecule disruptors of the mitochondrial membrane potential (AID 720635); note: potency is the fitted concentration of half-maximal effect
Method in brief: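 HepG2 cells (2,000/well) attached overnight at 37C, then took compound for 1 hr at 37C, 5% CO2. Mito-MPS dye was added for 30 min; fluorescence was read at 490/535 nm (monomers) and 540/590 nm (aggregates).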
% is set by controls: 0 for no effect and ±100 for the full control effect.

Chain of Glucocorticoid receptor (Homo sapiens) (P04150 whole entry, looked up): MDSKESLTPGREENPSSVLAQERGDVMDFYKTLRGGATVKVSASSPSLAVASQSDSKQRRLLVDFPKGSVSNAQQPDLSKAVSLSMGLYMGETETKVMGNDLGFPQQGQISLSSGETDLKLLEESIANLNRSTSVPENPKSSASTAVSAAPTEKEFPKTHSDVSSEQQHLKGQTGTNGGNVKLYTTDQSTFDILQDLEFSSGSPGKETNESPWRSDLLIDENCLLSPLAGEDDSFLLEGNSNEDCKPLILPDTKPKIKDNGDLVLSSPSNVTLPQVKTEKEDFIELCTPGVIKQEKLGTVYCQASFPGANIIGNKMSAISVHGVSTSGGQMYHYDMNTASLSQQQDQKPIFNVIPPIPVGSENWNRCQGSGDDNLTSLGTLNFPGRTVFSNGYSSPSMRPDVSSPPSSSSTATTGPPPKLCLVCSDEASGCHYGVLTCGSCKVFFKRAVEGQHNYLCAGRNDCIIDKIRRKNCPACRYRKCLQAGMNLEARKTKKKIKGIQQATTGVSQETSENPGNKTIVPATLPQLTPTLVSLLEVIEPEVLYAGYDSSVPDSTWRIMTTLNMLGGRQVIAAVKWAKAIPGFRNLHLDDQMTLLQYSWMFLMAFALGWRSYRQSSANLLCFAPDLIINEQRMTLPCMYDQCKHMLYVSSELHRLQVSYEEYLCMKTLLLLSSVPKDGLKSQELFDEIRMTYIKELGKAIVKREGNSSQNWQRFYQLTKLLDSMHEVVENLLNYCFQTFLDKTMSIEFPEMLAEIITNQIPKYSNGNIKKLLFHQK

O[C@@H](CNC[C@H](O)[C@H]1CCc2cc(F)ccc2O1)[C@@H]1CCc2cc(F)ccc2O1
active: Potency [14] 23.9 µM
inactive: Potency [1] | Potency [2] | outcome [3] | outcome [4] | outcome [5] | Potency [6] | Potency [7] | outcome [8] | outcome [9] | outcome [10] | Potency [11] | outcome [12] | Potency [13]

O=C(/C=C/c1ccc([N+](=O)[O-])cc1)c1ccccc1
active: Potency [15] 68.7 µM
inactive: Potency [2] | outcome [3] | outcome [5] | Potency [6] | outcome [16] | outcome [17] | Potency [7] | outcome [8] | outcome [9] | outcome [10] | Potency [11] | outcome [12] | Potency [13] | Potency [18]

CN1CCCN(C(c2ccccc2)c2ccc(Cl)cc2)CC1 (centres undefined)
inactive: Potency [1] | Potency [2] | outcome [3] | outcome [5] | Potency [6] | outcome [16] | outcome [17] | Potency [7] | outcome [8] | outcome [9] | outcome [10] | Potency [11] | outcome [12] | Potency [18]

COC(=O)C1=C(C)NC(C)=C(C(=O)OC(C)(C)CN(C)CCC(c2ccccc2)c2ccccc2)C1c1cccc([N+](=O)[O-])c1 (centres undefined)
inactive: Potency [1] | outcome [4] | outcome [5] | Potency [6] | outcome [17] | Potency [7] | outcome [8] | outcome [9] | outcome [10] | Potency [11] | outcome [12] | Potency [18]
active: Potency [19] 5.96 µM | Potency [14] 6.74 µM

CCCCCCCCCCCSCC(=O)O
inactive: Potency [1] | Potency [2] | outcome [3] | outcome [4] | Potency [6] | outcome [16] | outcome [17] | Potency [7] | outcome [8] | outcome [9] | outcome [10] | Potency [11] | Potency [13]

CC1CCC(C(C)CS)CC1S (centres undefined)
active: Potency [15] 54.5 µM
inactive: Potency [1] | Potency [19] | outcome [4] | outcome [5] | Potency [6] | outcome [16] | outcome [17] | Potency [7] | outcome [8] | outcome [9] | outcome [10] | outcome [12] | Potency [13] | Potency [18]

O=C(CCS)OCC(COC(=O)CCS)(COC(=O)CCS)COC(=O)CCS
inactive: Potency [1] | Potency [15] | Potency [2] | outcome [3] | outcome [4] | Potency [6] | outcome [17] | Potency [7] | outcome [8] | outcome [9] | outcome [10] | outcome [12] | Potency [13] | Potency [18] | Potency [14]

CCC(Cl)CC(Cl)C(Cl)C(Cl)C(Cl)C(C)Cl (centres undefined)
inactive: activation [1] 8.79% [at 17.9 µM] | activity, negative = cytotoxicity [2] 13% [at 17.9 µM] | activity change, negative = cytotoxicity [3] -14.9% [at 17.9 µM] | fluorescence, relative to Rose Bengal [4] 0.266% [at 13.4 µM] | fluorescence, % of fluorescein control [5] -0.0606% [at 13.4 µM] | fluorescence, % of fluorescent control [16] -0.173% [at 13.4 µM] | fluorescence, % of fluorescent control [7] 0.102% [at 13.4 µM] | activity change [8] -0.0067% [at 13.4 µM] | fluorescence, % of fluorescent control [9] -0.0269% [at 13.4 µM] | fluorescence, % of Rose Bengal [10] 0.0345% [at 13.4 µM] | fluorescence, % of fluorescent control [11] 0.066% [at 13.4 µM] | fluorescence, % of fluorescent control [13] 0.0691% [at 13.4 µM] | activation [18] -0.909% [at 15 µM] | Potency [14]

Cc1ccccc1S(N)(=O)=O
inactive: Potency [15] | Potency [2] | outcome [3] | outcome [4] | outcome [5] | Potency [6] | outcome [16] | outcome [17] | Potency [7] | outcome [8] | outcome [9] | outcome [10] | Potency [11] | outcome [12] | Potency [13] | Potency [14]

O=C1CC[C@@H](C(=O)O)N1
inactive: Potency [1] | Potency [15] | Potency [2] | outcome [4] | outcome [5] | Potency [6] | outcome [16] | outcome [17] | Potency [7] | outcome [8] | outcome [9] | outcome [10] | Potency [11] | outcome [12] | Potency [13] | Potency [18]

CC1=CC[C@@H]2C[C@H]1C2(C)C
inactive: activation [1] -0.905% [at 17.9 µM] | activity change, negative = cytotoxicity [15] 5.84% [at 17.9 µM] | activity, negative = cytotoxicity [2] -7.96% [at 17.9 µM] | fluorescence, relative to Rose Bengal [4] -0.0358% [at 18.6 µM] | fluorescence, % of triamterene [6] -0.0033% [at 18.6 µM] | fluorescence, % of fluorescent control [16] -0.712% [at 18.6 µM] | fluorescence, % of fluorescein [17] -0.149% [at 18.6 µM] | fluorescence, % of fluorescent control [7] 0.0118% [at 18.6 µM] | activity change [8] -0.0302% [at 18.6 µM] | fluorescence, % of fluorescent control [9] 0.0507% [at 18.6 µM] | fluorescence, % of Rose Bengal [10] 0.0249% [at 18.6 µM] | fluorescence, % of fluorescein control [12] 0.0311% [at 18.6 µM] | fluorescence, % of fluorescent control [13] -0.0004% [at 18.6 µM]

Reference: PubChem BioAssay (Tox21)
